Records with an inconclusive call do not appear. Calls of active or inactive are those of the source. Unless noted, calls come from the whole dose curve; as a rule, active = well fitted curve in the direction sought with a large enough effect in the repeat runs; inconclusive = weak or mixed curves; inactive = no such curve, though single readings can be large; an effect the other way counts as inactive or inconclusive.
Key:
[1] = qHTS assay to identify small molecule agonists of the hypoxia (HIF-1) signaling pathway - cell viability counter screen (AID 1224844; calls by dose curve; note: nearly all actives have a fitted effect of over 50% in size)
Method in brief: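 CellTiter-Glo luminescence read-out, 30 min RT, taken in the same wells as the beta-lactamase HRE reporter assay; HRE-bla ME-180 cells, 0.5% dialyzed FBS, 17 hr compound treatment at 37C, 5% CO2.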

[2] = qHTS assay to identify small molecule agonists of H2AX (AID 1224845; active = well fitted activation curve with a large enough effect in the signal ratio in the repeat runs, not every such curve was filed as active; the % refers to the signal ratio)
Method in brief: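 Wild-type CHO-K1 cells plated overnight, then exposed 3 hr at 37C to compounds at 15 concentrations (0.76% DMSO). Lysed, then HTRF anti-pH2AX(S139)-cryptate/anti-H2AX-d2 detection after 24 hr at room temperature; emissions 665 and 620 nm.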

[3] = qHTS assay to identify small molecule agonists of the hypoxia (HIF-1) signaling pathway (AID 1224846; active = well fitted activation curve with a large enough effect in the signal ratio in the repeat runs, not every such curve was filed as active; the % refers to the signal ratio)
Method in brief: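 Beta-lactamase FRET read-out (CCF4-AM substrate) from ME-180 cells carrying an HRE-driven bla reporter, after 17 hrs compound exposure at 37C/5% CO2. Cells were seeded at 2,000 per well in 0.5% dialyzed FBS medium and preincubated 5 hrs.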

[4] = qHTS assay to identify small molecule agonists of H2AX - cell viability counter screen (AID 1224847; calls by dose curve; note: top concentration of the series differs between compounds; nearly all actives have a fitted effect of over 30% in size)
Method in brief: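 Wild-type CHO-K1 cells (10% FBS medium) were plated overnight at 37C, exposed to compounds at 15 concentrations for 3 hr at 37C (0.76% DMSO final), and viability was read as CellTiter-Glo luminescence after 30 min at room temperature.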

[5] = qHTS RealTime-Glo MT Cell Viability Assay in HepG2 cells - 24 hour (AID 1224867); note: nearly all actives have a fitted effect of over 50% in size
Method in brief: (§1)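 Viability was tracked continuously by NanoLuc luminescence from prosubstrate reduced by living HepG2 cells, at successive time points over 40 h of compound exposure. Cells with reagent were preincubated 5 h at 37 °C before compound addition.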

[6] = qHTS RealTime-Glo MT Cell Viability Assay in HEK293 cells - 32 hour (AID 1224868); note: nearly all actives have a fitted effect of over 50% in size; note: potency is the fitted concentration of half-maximal effect
Method in brief: (§2)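 Viability tracked continuously by luminescence as live cells reduce a prosubstrate for NanoLuc; HEK293 cells preincubated 5 h, compound-treated at 37 C, and read at 0, 8, 16, 24, 32 and 40 h.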

[7] = A CellTox Green Cytotoxicity Assay to monitor cytotoxicity in HEK293 cells - 0 hour (AID 1224869); note: nearly all actives have a fitted effect of over 50% in size
Method in brief: (§3)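 Read-out: fluorescence of a cell-impermeant cyanine dye staining DNA of dead cells, proportional to cytotoxicity. HEK293, 600 cells/well with reagent, compound (23 nL DMSO) added after 5 h; reads at 0, 8, 16, 24, 32, 40 h.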

[8] = qHTS RealTime-Glo MT Cell Viability Assay in HepG2 cells - 40 hour (AID 1224870); note: nearly all actives have a fitted effect of over 50% in size
Method in brief: (§4)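 HepG2 cells mixed with RealTime-Glo MT reagents (NanoLuc plus cell-permeant prosubstrate) were seeded at 600 cells/well, incubated 5 h at 37 C/5% CO2, then pinned with compounds in DMSO; nonlytic luminescence tracked viability during 40 h treatment.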

[9] = A CellTox Green Cytotoxicity Assay to monitor cytotoxicity in HEK293 cells - 40 hour (AID 1224871); note: nearly all actives have a fitted effect of over 45% in size
Method in brief: as §3

[10] = qHTS RealTime-Glo MT Cell Viability Assay in HEK293 cells - 16 hour (AID 1224872); note: nearly all actives have a fitted effect of over 50% in size; note: potency is the fitted concentration of half-maximal effect
Method in brief: as §2

[11] = qHTS RealTime-Glo MT Cell Viability Assay in HepG2 cells - 8 hour (AID 1224873); note: nearly all actives have a fitted effect of over 55% in size
Method in brief: as §4

[12] = qHTS RealTime-Glo MT Cell Viability Assay in HEK293 cells - 40 hour (AID 1224874); conditions: RealTime-Glo luminescence; max response: stronger effect = lower value; note: nearly all actives have a fitted effect of over 50% in size; note: potency is the fitted concentration of half-maximal effect
Method in brief: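 Luminescence readout at each listed time point; HEK293, 600 cells/well, RealTime-Glo MT reagent added with cells; compounds pinned (23 nL in DMSO) after 5 h at 37 C; continuous culture at 37 C.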

[13] = A CellTox Green Cytotoxicity Assay to monitor cytotoxicity in HEK293 cells - 24 hour (AID 1224875); note: nearly all actives have a fitted effect of over 45% in size
Method in brief: as §3

[14] = A CellTox Green Cytotoxicity Assay to monitor cytotoxicity in HepG2 cells - 16 hour (AID 1224876); note: nearly all actives have a fitted effect of over 45% in size
Method in brief: (§5)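 HepG2, 600 cells/well premixed w/ CellTox Green; 5 h settle, 37 C/5% CO2; pintool cpd add (DMSO); 37 C, 40 h; fluorescence read at 0, 8, 16, 24, 32, 40 h.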

[15] = qHTS RealTime-Glo MT Cell Viability Assay in HepG2 cells - 32 hour (AID 1224877); note: nearly all actives have a fitted effect of over 55% in size
Method in brief: as §1

[16] = A CellTox Green Cytotoxicity Assay to monitor cytotoxicity in HepG2 cells - 40 hour (AID 1224879); note: nearly all actives have a fitted effect of over 40% in size; note: potency is the fitted concentration of half-maximal effect
Method in brief: as §5

[17] = biological target: Thyrotropin receptor (Homo sapiens) (UniProt P16473); assay: qHTS assay to identify small molecule agonists of the thyroid stimulating hormone receptor (TSHR) signaling pathway (AID 1224843; calls by dose curve; note: nearly all actives have a fitted effect of over 45% in size)
Method in brief: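 Using 15 concentrations per compound in triplicate, cAMP production was monitored in TSHR-HEK293 cells after 30 min compound incubation at RT; HTRF reagents followed, with fluorescence intensity recorded after 1 h.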

[18] = qHTS assay to identify small molecule antagonists of the estrogen related receptor (ERR) signaling pathway from Tox21 library (AID 1224848); note: nearly all actives have a fitted effect of over 50% in size; note: potency is the fitted concentration of half-maximal effect
Method in brief: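 Tox21 10K compounds in DMSO tested for ERR pathway antagonism in NTP's ERR cell line; 18 h, 37 C exposure; ONE-Glo luminescence.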

[19] = qHTS assay to identify small molecule agonists of the estrogen related receptor (ERR) signaling pathway from Tox21 library (AID 1224849; calls by dose curve; note: nearly all actives have a fitted effect of over 15% in size); conditions: ERR reporter cell line, ONE-Glo luciferase, 18 h; at 92.4 µM (top of the series) unless noted
Method in brief: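 Luminescence readout (ONE-Glo, 30 min RT) after 18 h compound exposure at 37 C of NTP-supplied ERR reporter cells; cells were plated 6 h before compound addition by pin tool.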

[20] = A CellTox Green Cytotoxicity Assay to monitor cytotoxicity in HepG2 cells - 24 hour (AID 1224878); note: nearly all actives have a fitted effect of over 45% in size
Method in brief: as §5
% is set by controls: 0 for no effect and ±100 for the full control effect.

Sequence of Thyrotropin receptor (Homo sapiens) (P16473 whole entry, looked up): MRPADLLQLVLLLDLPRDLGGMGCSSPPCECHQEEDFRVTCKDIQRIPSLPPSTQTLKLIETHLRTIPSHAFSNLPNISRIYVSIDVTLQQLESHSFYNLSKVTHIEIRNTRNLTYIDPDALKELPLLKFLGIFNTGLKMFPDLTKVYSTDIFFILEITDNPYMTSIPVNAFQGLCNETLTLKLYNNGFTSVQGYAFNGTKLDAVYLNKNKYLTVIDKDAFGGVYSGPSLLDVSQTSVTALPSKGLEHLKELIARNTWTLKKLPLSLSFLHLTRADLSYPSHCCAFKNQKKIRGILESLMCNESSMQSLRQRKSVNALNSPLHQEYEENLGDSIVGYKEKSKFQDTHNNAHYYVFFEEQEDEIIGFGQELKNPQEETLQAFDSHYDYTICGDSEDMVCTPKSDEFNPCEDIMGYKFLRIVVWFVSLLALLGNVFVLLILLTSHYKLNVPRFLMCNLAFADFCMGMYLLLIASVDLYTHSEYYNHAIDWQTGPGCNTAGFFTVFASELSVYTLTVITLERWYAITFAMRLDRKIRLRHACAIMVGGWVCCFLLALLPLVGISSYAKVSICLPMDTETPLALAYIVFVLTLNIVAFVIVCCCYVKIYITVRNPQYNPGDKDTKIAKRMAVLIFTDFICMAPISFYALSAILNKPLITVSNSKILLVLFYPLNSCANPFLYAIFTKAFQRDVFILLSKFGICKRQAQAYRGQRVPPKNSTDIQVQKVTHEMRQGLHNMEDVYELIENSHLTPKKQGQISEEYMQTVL

CCCCC(CC)COC(=O)COc1cc(Cl)c(Cl)cc1Cl (centres undefined)
inactive: Potency [1] | Potency [2] | outcome [3] | Potency [4] | Potency [5] | Potency [6] | Potency [7] | Potency [8] | Potency [9] | Potency [10] | outcome [11] | max response [12] -3.13% | Potency [13] | Potency [14] | Potency [15] | Potency [16]

CNCCC(Oc1ccccc1OC)c1ccccc1 (centres undefined)
inactive: Potency [17] | Potency [1] | Potency [4] | Potency [18] | activity change, positive = activation [19] -5.63% [at 42.5 µM] | Potency [5] | Potency [6] | Potency [7] | Potency [9] | Potency [10] | outcome [11] | max response [12] -21.1% | Potency [13] | Potency [14] | Potency [15] | Potency [20] | Potency [16]

CCCOc1ccc2c(c1)CC[C@@H]1[C@@H]2CC[C@]2(C)C(OC)CC[C@@H]12 (some centres undefined)
inactive: Potency [17] | Potency [1] | Potency [18] | activity change, positive = activation [19] -2.22% [at 42.5 µM] | Potency [5] | Potency [6] | Potency [9] | Potency [10] | outcome [11] | max response [12] 6.13% | Potency [13] | Potency [14] | Potency [15] | Potency [16]

Cc1nc(-c2ccccn2)ncc1C(=O)Nn1cc(C)c2cc(F)ccc21
active: Potency [18] 54500 nM | Potency [6] 1550 nM | Potency [10] 1740 nM | Potency [12] 1380 nM
inactive: Potency [17] | Potency [4] | activity change, positive = activation [19] -53.1% | Potency [5] | Potency [7] | Potency [8] | Potency [9] | outcome [11] | Potency [13] | Potency [14] | Potency [15] | Potency [20] | Potency [16]

CN(CCCN1c2ccccc2CCc2ccccc21)CC(=O)c1ccc(Cl)cc1
inactive: Potency [17] | outcome [3] | Potency [4] | Potency [5] | Potency [6] | Potency [7] | Potency [8] | Potency [10] | outcome [11] | max response [12] -24.7% | Potency [13] | Potency [14] | Potency [15] | Potency [20]
active: Potency [16] 21300 nM

From PubChem BioAssay (Tox21)
